In PubChem BioAssay AID1030 (National Center for Advancing Translational Sciences (NCATS), 2008):
About 16,000 (7.3%) of roughly 220,000 compounds were called active. Inconclusive results (about 25%) are left out. The sample as a whole holds a higher share of actives than the screen did. A number with no mark means an inactive call. Calls come from the whole dose curve; as a rule, active = well fitted inhibition curve with a large enough effect (not every such curve was filed as active); inconclusive = small, poorly fitted or top-dose-only effect, or another doubt; inactive = no such curve, though single readings can be large or run the other way.

The molecules below were run against Aldehyde dehydrogenase 1A1 (Homo sapiens) (UniProt P00352) (assay: qHTS Assay for Inhibitors of Aldehyde Dehydrogenase 1 (ALDH1A1)). Settings: Purified ALDH1A1, NADH fluorescence, propionaldehyde substrate; series mostly up to 75.3 µM; activity, negative = inhibition: at the top concentration.
Potency is the fitted concentration of half-maximal effect.
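Throughout, for activity, negative = inhibition: plate controls were no enzyme wells and a reference inhibitor.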

Sequence of Aldehyde dehydrogenase 1A1 (Homo sapiens) (P00352 whole entry, looked up): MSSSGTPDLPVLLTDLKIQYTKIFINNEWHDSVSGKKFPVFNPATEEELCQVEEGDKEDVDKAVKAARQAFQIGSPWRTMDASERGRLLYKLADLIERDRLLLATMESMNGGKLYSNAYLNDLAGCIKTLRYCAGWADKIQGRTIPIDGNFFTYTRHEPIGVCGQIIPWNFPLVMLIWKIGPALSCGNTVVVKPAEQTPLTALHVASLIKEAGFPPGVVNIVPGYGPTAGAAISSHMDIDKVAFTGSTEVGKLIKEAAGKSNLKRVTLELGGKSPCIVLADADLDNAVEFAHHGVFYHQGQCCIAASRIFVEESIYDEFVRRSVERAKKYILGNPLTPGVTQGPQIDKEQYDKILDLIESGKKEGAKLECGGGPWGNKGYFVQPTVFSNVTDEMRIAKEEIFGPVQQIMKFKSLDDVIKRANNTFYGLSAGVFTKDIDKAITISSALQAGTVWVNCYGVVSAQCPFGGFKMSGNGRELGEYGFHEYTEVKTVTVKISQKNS

Row | Structure (SMILES) | activity, negative = inhibition [%] | Potency
1 | Cc1cccc(NC(=O)c2cccc(C(F)(F)F)c2)c1 | 4.83 | –
2 | Cc1ccc(CC2CC(=O)N(c3nc(C)cc(C)n3)C2=O)cc1 (stereo not given) | -7.81 | –
3 | COc1ccc(CC(=O)NC(C)CCc2ccccc2)cc1 (stereo not given) | – | 2.51 µM (active)
4 | Cc1cc(OC(=O)c2ccccc2Cl)ccc1N1C(=O)CCC1=O | -0.192 | –
5 | CSc1nnc(-c2ccc(C(F)(F)F)cn2)o1 | -8.87 | –
6 | COc1cccc(CNC(=O)c2n[nH]c3ccccc23)c1 | 0.331 | –
7 | Clc1ccc2nc(CSc3ccccc3)cn2c1 | -13.2 | –
8 | O=C(c1cccc(C(=O)N2CCN(c3ccc(F)cc3)CC2)c1)N1CCN(c2ccc(F)cc2)CC1 | 2.51 | –
9 | O=C(COC(=O)c1ccc[nH]c1=O)Nc1ccc2c(c1)OC(F)(F)O2 | 8.44 | –
10 | COc1ccc(OC)c(C(c2nnnn2C(C)(C)C)N2CCc3ccccc3C2)c1 (stereo not given) | -4.68 | –
11 | Cc1cc([N+](=O)[O-])nn1CCCC(=O)Nc1cccnc1Cl | 5.05 | –
12 | Cc1ccc(C(=O)NC(=S)NCc2cccnc2)cc1 | -1.98 | –
13 | Cc1ccc(S(=O)(=O)Cc2cc(-c3ccc(Cl)cc3)no2)cc1 | -5.52 | –
14 | CCc1ccc(N2CC(O)=C(c3nc4ccccc4c(=O)[nH]3)C2=N)cc1 | -198 | –
15 | CC(=O)c1c(C)[nH]c(C(=O)OCC(=O)Nc2cc(S(=O)(=O)N3CCCCC3)ccc2C)c1C | 5.1 | –
16 | CC1(C)Oc2ccc3ccc(=O)oc3c2/C(=C/NCCO)C1=O | – | 25.1 µM (active)
17 | CC(C)[C@@H]1NC(=O)[C@H](Cc2ccccc2)NC(=O)[C@@H](CC(=O)O)NC(=O)CNC(=O)[C@H](CCCNC(=N)N)NC1=O | 7.85 | –
18 | COc1ccc(C(=O)Nc2ccc3c(c2)OCO3)cc1OC | 5.14 | –
19 | O=C(COC(=O)c1ccccc1)Nc1cccc(S(=O)(=O)N2CCOCC2)c1 | 2.02 | –
20 | CCc1nnc(NS(=O)(=O)c2ccc(NS(=O)(=O)c3ccccc3)cc2)s1 | 15.8 | –
21 | CN(C)c1ccc(/C=N\S(=O)(=O)c2ccccc2)cc1 | – | 0.708 µM (active)
22 | Cn1c(N)cc(-c2ccc(F)cc2)c(C#N)c1=O | -6.05 | –
23 | CCc1nnc(NC(=O)c2cccs2)s1 | 9 | –
24 | COc1ccc(-c2nnc3ccc(SCc4ccccc4)nn23)cc1 | 26.6 | –

Row | Structure (SMILES) | activity, negative = inhibition [%] | Potency
25 | Cn1cnnc1Sc1ccc(S(C)(=O)=O)cc1[N+](=O)[O-] | 8.01 | –
26 | CCCCC(C(=O)OCC(=O)c1ccc(OC)cc1)N1C(=O)c2ccccc2C1=O (stereo not given) | -1.59 | –
27 | O=C(COC(=O)c1cnc(Cl)c(Cl)c1)NCc1ccco1 | – | 20 µM (active)
28 | O=C1N=C(N2CCOCC2)S/C1=C\C=C/c1ccccc1 | 0.576 | –
29 | COC(=O)c1c(C)oc2ccc(N(C(=O)Oc3ccccc3)S(=O)(=O)c3ccccc3)cc12 | -1.58 | –
30 | CC(N)(C(=O)O)c1ccc(-c2nn[nH]n2)cc1 (stereo not given) | -9.71 | –
31 | COc1cc(OC)c(C(=O)OCC(=O)N2CC(=O)Nc3ccccc32)cc1OC | -2.57 | –
32 | CN(Cc1nc2ccc(F)cc2[nH]1)Cc1nc(CC2CC2)no1 | -1.51 | –
33 | CNC(=O)c1c(NC(NC(=O)c2ccco2)C(=O)c2ccc(Cl)cc2)sc2c1CCCC2 (stereo not given) | – | 14.1 µM (active)
34 | CC(C)(C)NC(=O)NCc1ccco1 | 8.98 | –
35 | CC(Sc1nc2c([nH]c3ccccc32)c(=O)n1C)c1ccccc1 (stereo not given) | -5.21 | –
36 | CCN(CC)C(=O)Oc1ccc(OC(=O)N(CC)CC)cc1 | -3.17 | –
37 | CN(C)c1cc[n+](Cc2ccccc2)cc1 | 20.6 | –
38 | Cc1cn(C)c(=O)n(C)c1=O | -1.22 | –
39 | CCc1ccc(OCC(=O)OCC(=O)c2c(N)n(C)c(=O)n(C)c2=O)cc1 | 0.715 | –
40 | CCN(C(=O)COC(=O)/C=C/c1nc2ccccc2s1)C1CCS(=O)(=O)C1 (stereo not given) | -11.6 | –
41 | Cn1cnc([N+](=O)[O-])c1Sc1n[nH]c(N)n1 | 0.133 | –
42 | Cc1ccc(C(=O)C(=S)N2CCOCC2)cc1 | 0.91 | –
43 | CN(Cc1cc2cc(F)ccc2[nH]1)Cc1nc(-c2cnccn2)no1 | -3.79 | –
44 | O=C(O)/C=C/c1ccc(S(=O)(=O)N2CCCCCC2)cc1 | 1.8 | –
45 | O=c1cnnc(Nc2ccccc2F)[nH]1 | 9.78 | –
46 | S=c1[nH]nc(SCc2ccccc2Cl)c2[nH]cnc12 | – | 0.0316 µM (active)
47 | CC(C)Oc1ccc(CCc2nnc(SCC(=O)O)n2-c2ccccc2)cc1 | -1.79 | –
48 | O=C(C1CCCO1)N1CCN(C(=S)NC2CC2)CC1 (stereo not given) | -0.777 | –

Row | Structure (SMILES) | activity, negative = inhibition [%] | Potency
49 | NC(CSC12CC3CC(CC(C3)C1)C2)C(=O)O (stereo not given) | – | 12.6 µM (active)
50 | CCCCN(C)CCC(=O)Nc1ccc(Cl)cc1 | 6.04 | –
51 | COc1ccc(Br)cc1C(=O)Nc1cccc(C)c1C | -13.1 | –
52 | COc1cc(CCC(=O)OCC(=O)Nc2cccc(S(N)(=O)=O)c2)cc(OC)c1OC | -5.58 | –
53 | Cc1ccc(C(=O)NC(=S)NCCN2CCOCC2)cc1 | 5.75 | –
54 | CN(C)CCCN(C(=O)COc1ccccc1)c1nc2c(Cl)cccc2s1 | 2.64 | –
55 | CN(C)c1ccc(/C=C2\NC(=S)N(Cc3ccccc3)C2=O)cc1 | – | 11.2 µM (active)
56 | COc1ccc(-c2csc(NC(=O)CCCc3cccs3)n2)cc1 | -6.08 | –
57 | O=C(COC(=O)[C@H](Cc1ccccc1)NC(=O)c1cccs1)Nc1cc(F)ccc1F | – | 14.1 µM (active)
58 | COc1cccc(NCCC(=O)c2cccc([N+](=O)[O-])c2)c1 | – | 0.224 µM (active)
59 | CCCCNC(=O)CSc1nc2ccc(NC(=O)CSc3nnc(N)s3)cc2s1 | – | 20 µM (active)
60 | CC(C)C(O)C1CCN(Cc2nc(Cc3ccccc3Cl)no2)CC1 (stereo not given) | -0.592 | –
61 | Oc1ccc(N=Cc2sc3ccccc3c2Cl)cc1 | – | 15 µM (active)
62 | O=C(COC(=O)CNC(=O)c1ccco1)Nc1ccc(F)cc1 | 5.83 | –
63 | Cc1ccc(S(=O)(=O)N2CCOCC2)cc1NC(=O)CSc1nnc(N)s1 | 4.41 | –
64 | CCOc1ccc(N2C(=O)CC(N(CCc3ccc(OC)c(OC)c3)C(=S)Nc3ccccc3)C2=O)cc1 (stereo not given) | 4.94 | –
65 | CCCNCc1cc(OCC)c(OCC(=O)Nc2ccccc2)cc1Br | 0.675 | –
66 | CN1CCN(C(=O)CCc2nc(-c3ccc(Cl)cc3)no2)CC1 | 11.6 | –
67 | Cc1ccnc(NS(=O)(=O)c2ccc(NC(=O)c3ccc(S(=O)(=O)N(C)C)cc3)cc2)n1 | -8.71 | –
68 | CCC(=O)c1ccc(OCC(O)CN2CC(C)OC(C)C2)cc1 (stereo not given) | -13.7 | –
69 | CSc1sc(C(=O)NNC(=O)c2ccc(Cl)cc2)c2c1C=CCC2 | -7.39 | –
70 | O=C(/C=C/c1ccc2c(c1)OCCO2)c1ccc(O)cc1 | 4.61 | –
